Screening results (PubChem BioAssay)
Rows were chosen to be rich in hits. Some 19% of all compounds tested hit in one or more screens of this group.
IL-1B inflam inh = blocks inflammasome-driven IL-1 beta release; THP-1 LPS/ATP IL-1B secretion, AlphaLISA, 16 h; hits give low values; activity change, % at 57.5 µM; hit rate 4.7% among 360,000; AID 743279; in the data active means activity change below about -50%; inconclusive means mostly about -30% to -49%
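Secreted IL-1B measured by AlphaLISA bead assay after 16 h compound exposure of THP-1 cells; compounds (final up to 57.5 uM) added 1 h before LPS (250 ng/mL) and ATP (1.25 mM) stimulation; lower signal means less secretion.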
TDP1 inh = blocks human tyrosyl-DNA phosphodiesterase 1. hit rate 0.28% among 350,000. Q9NUW8. AID 485290. Potency, µM (highest dose often 130 µM), without a hit: at the highest dose activity change, negative = inhibition, hits mostly inhibitors. recombinant TDP1, AlphaScreen DNA substrate cleavage; further: potency means the concentration at half of the fitted maximal effect; nearly all actives have a fitted effect of over 40% in size
Target sequence (Q9NUW8 whole entry, looked up): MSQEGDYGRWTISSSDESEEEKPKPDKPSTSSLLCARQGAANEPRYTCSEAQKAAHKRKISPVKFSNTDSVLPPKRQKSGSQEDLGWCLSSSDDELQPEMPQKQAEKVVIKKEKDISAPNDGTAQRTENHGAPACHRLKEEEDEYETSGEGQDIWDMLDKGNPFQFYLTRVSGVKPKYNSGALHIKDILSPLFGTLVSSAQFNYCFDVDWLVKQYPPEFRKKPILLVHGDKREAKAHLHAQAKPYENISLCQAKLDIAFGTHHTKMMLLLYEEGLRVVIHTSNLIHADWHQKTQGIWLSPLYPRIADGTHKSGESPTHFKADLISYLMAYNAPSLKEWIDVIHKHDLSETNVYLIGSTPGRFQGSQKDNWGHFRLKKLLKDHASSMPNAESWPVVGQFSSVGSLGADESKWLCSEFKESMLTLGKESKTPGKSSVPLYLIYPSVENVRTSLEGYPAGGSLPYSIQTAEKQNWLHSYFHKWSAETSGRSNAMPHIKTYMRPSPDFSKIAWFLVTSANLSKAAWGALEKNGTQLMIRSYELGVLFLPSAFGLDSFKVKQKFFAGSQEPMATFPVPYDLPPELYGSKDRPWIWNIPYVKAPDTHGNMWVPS
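Signal: AlphaScreen proximity between streptavidin donor and anti-FITC acceptor beads on intact substrate. Reaction: Tdp1 1 nM, substrate 15 nM final, 5 min RT after 15 min compound preincubation.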
ELG1 repair inh = ELG1-dependent DNA repair inhibition; HEK293T ELG1-luciferase reporter, luminescence, 16 h; DNA damage induced by 5-fluorouridine; Potency, µM (titrated, usually from 46.1 µM), for the others: top-dose activity change, negative = inhibition, actives largely listed as inhibitors; hit rate 2.3% among 330,000; further: potency means the concentration at half of the fitted maximal effect; nearly all actives have a fitted effect of over 55% in size
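Luminescence from the luciferase reporter, measured 30 min after ONE-Glo reagent at room temperature, was the read-out. Beforehand, 2,000 cells per well were exposed for 16 hr at 37 °C to 5-fluorouridine together with compound or vehicle.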
DT40 TDP1 no CPT = qHTS for Inhibitors of human tyrosyl-DNA phosphodiesterase 1 (TDP1): qHTS in cells in absence of CPT; DT40 Tdp1-/- hTDP1 cells, no CPT, ATP luminescence, 48 h; Potency, µM (highest dose often 46.2 µM), for inactives: at the highest dose activity change, negative = growth inhibition, usual class: inhibitors; hit rate 15% among 420,000; further: potency means the concentration at half of the fitted maximal effect; nearly all actives have a fitted effect of over 55% in size
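Camptothecin absent (DMSO only). Human TDP1-complemented DT40 knockout cells, 400 cells/well, 37 °C for minimum 48 hr; ATP measured via CellTiter-Glo, 30 min dark incubation, luminescence.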
DT40 TDP1 CPT = growth inhibition of DT40 Tdp1-/-;hTDP1 cells with camptothecin (screen for TDP1 inhibitors); Potency, µM (highest dose often 46.2 µM), without a hit: top-dose activity change, negative = growth inhibition, actives largely listed as inhibitors; AID 686979; hit rate 12% among 420,000; chicken DT40 Tdp1-/-;hTDP1 cells + 20 nM CPT, ATP luminescence, 48 h; further: potency means the concentration at half of the fitted maximal effect; nearly all actives have a fitted effect of over 55% in size
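Cell growth measured by CellTiter-Glo luminescence after a minimum 48 h, 37 C compound exposure with 20 nM CPT in Tdp1-knockout DT40 cells stably expressing hTDP1, seeded 400/well; qHTS titration format.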
Giardia killer = Giardia lamblia killing | Giardia lamblia trophozoite viability | activity change, % at 7.66 µM, hits read low | hit rate 0.15% among 340,000 | AID 540267; in the data active means activity change below about -80%; inconclusive means between about -30% and that limit;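 further: parasites exposed to compound for two days anaerobically before the ATP read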
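Compounds were tested on trophozoites seeded at 100 cells/well and held 48 hrs at 37 deg C anaerobically. An ATP-based luminescent kit measured the remaining live cells.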
* hit, by the source's call; ? = inconclusive; nt = no result shown; ! = a repeat was not active; [ ] = another dose, or the depositor's remark. Unless noted, the call rests on the fitted dose curve; in most records, active means well fitted curve in the direction sought with a large enough effect; inconclusive means small, poorly fitted or top-dose-only effect, or another doubt; inactive means no such curve, though single readings can be large; an effect the other way counts as inactive or inconclusive. On the % scale 0 is the no-effect control and ±100 the full control effect.

SMILES	IL-1B inflam inh	TDP1 inh	ELG1 repair inh	DT40 TDP1 no CPT	DT40 TDP1 CPT	Giardia killer
CCCc1c(C(=O)N/N=C/c2ccc(C)s2)nnn1-c1nonc1N	2.4	-9.0%	20.4%	20.6%	6.6%	-21.1
CCN1CCN(c2cc(C)c3cc(NC(=S)N4CCCC4)ccc3n2)CC1	-0.6	2.5%	-3.4%	-24.3%	-2.1%	-6.5
Cc1cccc(NC(=O)c2ccc(C3SCC(=O)N3CCc3ccccc3)cc2)c1 (stereo not given)	-24.9	3.4%	25.9µM*	?	?	-1.6
CC[n+]1ccc(/C=C/c2ccc(N(C)C)cc2)c2ccccc21	-105.9*	6.1%	?	0.0065µM*	0.0731µM*	-29.1
COc1ccc(F)cc1C(=O)C1CCCN(Cc2c[nH]c3ccccc23)C1 (stereo not given)	?	-2.5%	8.9%	4.61µM*	4.11µM*	4.7
COCC(C)NC(=O)CSc1nc(-c2ccccc2)c(-c2ccccc2)o1 (stereo not given)	3.7	6.6%	?	8.2µM*	11.6µM*	2.3
Cc1ccnc(N2CCC(C(=O)Nc3cccc(C(F)(F)F)c3)CC2)n1	-6.3	2.2%	16.4µM*	?	-29.6%	-27.0
COc1ccc([N+](=O)[O-])cc1NC(=O)CSc1ccc2ccccc2c1	16.2	5.4%	-24.1%	?	23.1µM*	14.1
Cc1ccc(Cn2c(C(C)Nc3nc(C)cs3)nc3cc(Cl)c(Cl)cc32)cc1 (stereo not given)	15.7	nt	nt	?	?	-0.5
O=C(c1ccc2c(c1)N(Cc1ccccc1)C(=O)c1ccccc1S2(=O)=O)N1CCOCC1	nt	6.9%	nt	-17.5%	5.8%	nt
CCC(CC)C(=O)OCc1cc(=O)n2nc(C3CC3)sc2n1	nt	5.8%	nt	?	-15.5%	nt
COCCCNC(=O)C1=CCN(S(=O)(=O)c2ccc(C)cc2)CC1	10.5	4.3%	5.8%	7.8%	-6.2%	-2.1
Cc1ccc(C(=O)N/C(=C\c2ccc(-c3cccc([N+](=O)[O-])c3)o2)C(=O)NCCCN2CCOCC2)cc1	-12.3	6.2%	-11.7%	?	?	8.3
COC(=O)c1scc(-c2ccc(C)cc2)c1S(=O)(=O)Nc1cc(OC)c(OC)c(OC)c1	nt	5.8%	nt	?	20.6µM*	nt
CSc1nc(NCc2ccccc2)c2c3c(sc2n1)CN(C)CC3	?	7.2%	13.9%	23.1µM*	23.1µM*	4.0
c1ccc(C2=Nn3c(nnc3-c3cc(-c4ccccc4)n[nH]3)SC2)cc1	-1.5	4.7%	?	?	?	-3.0
COc1ccc(-c2noc(-c3ccc(NC4CCCCC4)c([N+](=O)[O-])c3)n2)cc1OC	nt	11.4%	nt	?	20.6µM*	nt
COc1cc(/C=N/NC(=O)CCN2CCN(C(c3ccccc3)c3ccccc3)CC2)ccc1O	-11.2	8.2%	-27.0%	11.6µM*	13µM*	6.8
CCC1=NN(C(=O)COc2ccccc2)C(O)(c2ccc(Br)cc2)C1 (stereo not given)	6.1	0.0%	?	20.6µM*	?	5.7
COc1ccccc1C(OC(=O)c1cccs1)C(=O)NCC1CCCO1 (stereo not given)	5.5	2.0%	-6.0%	-16.0%	-8.1%	-9.7
COc1cc(Cl)c(C)cc1NC(=O)CSc1nc2c(c(=O)[nH]1)CCCC2	nt	2.9%	nt	?	?	nt
Cc1ccc(Cl)c(NC(=O)CSc2cccc[n+]2[O-])c1Cl	-7.6	0.6%	4.7%	-3.3%	-1.6%	-1.1
CCOC(=O)c1c(NC(=O)c2cc(=O)c3c(C)cc(C)cc3o2)sc(C(C)=O)c1C	nt	8.6%	nt	-20.7%	8.8%	nt
O=C(O)C1Sc2[nH]c(=O)sc2C2c3ccc(O)cc3OC(=O)C12 (stereo not given)	14.8	10.1%	5.7%	-1.4%	1.3%	-18.5
CC(C)(C)NC(=O)CSc1nc2ccc(Nc3nc(N4CCOCC4)nc(N4CCOCC4)n3)cc2s1	-8.3	2.4%	3.26µM*	6.51µM*	13µM*	9.1
SMILES	IL-1B inflam inh	TDP1 inh	ELG1 repair inh	DT40 TDP1 no CPT	DT40 TDP1 CPT	Giardia killer
CC(C)OC(=O)/C(=C\c1cccnc1)NC(=O)c1ccccc1	-0.6	2.6%	5.2%	-3.6%	-2.9%	1.7
Cc1cc(NC(=O)/C=C/c2ccc(F)cc2)n(-c2nc3ccccc3[nH]2)n1	7.0	5.4%	18.8%	14.6µM*	?	-10.9
Cc1ccc(C(NC(=O)C2CCN(CCOc3ccc(Cl)cc3)CC2)c2ccccn2)cc1 (stereo not given)	-70.3*	nt	nt	?	?	nt
COc1ccc2c(Cl)c(C(=O)N/N=C/c3ccc4c(c3)OCO4)sc2c1	-1.1	2.0%	-24.2%	?	?	-7.6
CCc1ccc(OC(C)C(=O)N2CCC(c3nc4ccccc4o3)CC2)cc1 (stereo not given)	nt	1.6%	nt	?	?	nt
Brc1ccccc1-c1nnc2sc(Cc3ccccc3)nn12	-55.7*	5.2%	3.6%	-9.5%	-26.4%	2.3
CCc1cc(-c2nnn(CCC3COCCO3)c2CC)cc(CC)c1-c1cn(CCc2c[nH]c3ccccc23)nn1 (stereo not given)	-3.4	nt	nt	?	?	nt
O=C(Nc1ccccc1Cl)c1cc(C2CCCCN2C(=O)C2CCCCC2)on1 (stereo not given)	5.5	nt	nt	?	-91.3%	nt
Cc1ccc2nc(N(CCN(C)C)C(=O)c3cc(Cl)sc3Cl)sc2c1	-14.6	1.8%	?	-16.8%	-27.7%	-5.0
N#CC(C#N)=NNc1ccc2cn[nH]c2c1	-86.5*	nt	nt	4.61µM*	4.11µM*	nt
Cc1nn(Cc2ccc(C(=O)NC(C)(C)C)o2)c(C)c1Br	-19.5	3.9%	?	11.6µM*	23.1µM*	5.1
CC[C@]12c3[nH]c4cc(-c5ccco5)ccc4c3CCN1C(=O)[C@@H](CC(=O)NCc1ccco1)C[C@@H]2C(=O)N1CCN(C(=O)C2CC2)CC1	-15.8	3.6%[56.1 µM]	-8.2%	16.4µM*	16.4µM*	-20.4
CN(CC(=O)Nc1ccc(Cl)c(Cl)c1)C(=O)CNC(=O)Cc1ccccc1	?	1.0%	-0.1%	13µM*	20.6µM*	8.6
CCN1CCN(c2cc(C)c3cc(NC(=S)N4CCN(c5ccc(F)cc5)CC4)ccc3n2)CC1	83.9	4.6%	6.6%	?	20.6µM*	-19.7
Oc1ccc(/C=N\Nc2cc(N3CCOCC3)nc(N3CCOCC3)n2)c(O)c1	?	2.6%	10.3µM*	16.4µM*	20.6µM*	9.4
COc1ccc(C2Nc3ccccc3C(=O)N2CCc2ccc(Cl)cc2Cl)cc1COc1ccc(NC(C)=O)cc1 (stereo not given)	nt	1.3%	nt	nt	nt	nt
CC(Cc1c[nH]c2ccccc12)NC(N)=O (stereo not given)	-13.3	0.0%	23.2%	2.5%	2.2%	9.4
CN(CCC#N)c1ccc(C=C(C#N)c2cccc(C(F)(F)F)c2)cc1	-28.1	nt	nt	23.1µM*	16.4µM*	nt
O=C(Nc1ccc(-c2nc3cccnc3s2)cc1)c1cccnc1Cl	20.1	-1.4%	?	-29.1%	0.1%	-22.0
